# PubChem BioAssay
# A number with no mark means an inactive call. For some assays here: Results with a measured potency or affinity are listed apart. Active and inactive are the calls of the source. Unless noted, no rule for the calls is given here.
# Legend:
# [1] = antimalarial activity against Dd2 strain (AID 2302;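 active = growth inhibition above 50% at the single 2 µM test dose, taken to imply half-maximal potency below 2 µM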;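 also: 0% = DMSO untreated growth and 100% = chloroquine plus artemisinin killed control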); details: P. falciparum Dd2 in RBCs, LDH growth readout, 72 h; at 2 µM; stronger effect = higher value
# [2] = human hepatoma cell viability loss – ATP luminescence, cytotoxicity control for P. falciparum antimalarial project, primary screen (AID 2303;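 active = inhibition above 50%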;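 also: 0% = DMSO wells and 100% = digitonin-killed cells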); details: HepG2 viability, 24-48 h, at 10 µM, stronger effect = higher value
# [3] = target: L-lactate dehydrogenase (Plasmodium falciparum (isolate CDC / Honduras)) (UniProt Q27743); assay: PfLDH activity inhibition – cell lysate, 3D7 strain, counter-screen for P. falciparum growth inhibition project (AID 2304);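 also: 0% = vehicle and 100% = reference inhibitor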; details: P. falciparum 3D7 crude extract, LDH APAD/NBT absorbance; at 2 µM; stronger effect = higher value
# Sequence of L-lactate dehydrogenase (Plasmodium falciparum (isolate CDC / Honduras)) (Q27743 whole entry, looked up): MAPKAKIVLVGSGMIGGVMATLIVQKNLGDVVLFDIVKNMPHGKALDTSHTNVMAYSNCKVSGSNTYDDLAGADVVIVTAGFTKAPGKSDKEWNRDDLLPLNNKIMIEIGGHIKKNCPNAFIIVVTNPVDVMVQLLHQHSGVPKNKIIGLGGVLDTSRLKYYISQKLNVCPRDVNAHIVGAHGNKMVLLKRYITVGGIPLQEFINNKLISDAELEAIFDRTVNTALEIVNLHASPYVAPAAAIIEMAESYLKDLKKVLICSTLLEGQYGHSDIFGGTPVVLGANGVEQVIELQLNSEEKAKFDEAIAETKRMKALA
# [4] = inhibition of 3D7 malaria parasite growth – strain 3D7 (AID 2306);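 also: 0% = DMSO wells and 100% = chloroquine plus artemisinin control wells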; details: P. falciparum 3D7 erythrocytic growth, LDH absorbance, 72 h; at 2 µM; stronger effect = higher value
# [5] = target: Calcium-dependent protein kinase 1 (Plasmodium falciparum (isolate 3D7)) (UniProt P62344); assay: PfCDPK1 kinase inhibitors, biochemical, TCAMS library (AID 1159585; cut-off not given, nearly all actives have IC50 up to about 0.98 µM;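 also: inhibitors leave more ATP so luminescence rises with inhibition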); details: recombinant PfCDPK1, Kinase-Glo ATP depletion luminescence
# Sequence of Calcium-dependent protein kinase 1 (Plasmodium falciparum (isolate 3D7)) (P62344 whole entry, looked up): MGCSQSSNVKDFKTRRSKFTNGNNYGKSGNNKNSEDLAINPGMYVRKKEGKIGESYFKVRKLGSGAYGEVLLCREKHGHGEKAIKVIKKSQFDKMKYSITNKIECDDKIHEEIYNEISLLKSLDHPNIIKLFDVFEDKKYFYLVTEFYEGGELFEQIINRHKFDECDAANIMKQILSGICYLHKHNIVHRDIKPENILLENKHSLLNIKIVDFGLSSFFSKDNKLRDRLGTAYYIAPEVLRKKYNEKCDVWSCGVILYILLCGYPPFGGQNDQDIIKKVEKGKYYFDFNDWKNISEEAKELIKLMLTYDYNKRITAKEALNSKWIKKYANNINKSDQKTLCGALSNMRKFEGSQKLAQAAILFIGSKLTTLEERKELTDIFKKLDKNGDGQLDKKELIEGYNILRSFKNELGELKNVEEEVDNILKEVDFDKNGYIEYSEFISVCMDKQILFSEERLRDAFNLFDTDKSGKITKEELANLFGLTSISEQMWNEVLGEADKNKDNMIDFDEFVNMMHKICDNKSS
# [6] = target: Plasmodium falciparum protein kinase 6 (PK6, PF3D7_1337100) (UniProt Q8IDW1); assay: PfPK6 kinase inhibitors, biochemical, TCAMS library (AID 1159586); details: recombinant PfPK6, Kinase-Glo ATP depletion luminescence
# Sequence of Plasmodium falciparum protein kinase 6 (PK6, PF3D7_1337100) (Q8IDW1 1-305): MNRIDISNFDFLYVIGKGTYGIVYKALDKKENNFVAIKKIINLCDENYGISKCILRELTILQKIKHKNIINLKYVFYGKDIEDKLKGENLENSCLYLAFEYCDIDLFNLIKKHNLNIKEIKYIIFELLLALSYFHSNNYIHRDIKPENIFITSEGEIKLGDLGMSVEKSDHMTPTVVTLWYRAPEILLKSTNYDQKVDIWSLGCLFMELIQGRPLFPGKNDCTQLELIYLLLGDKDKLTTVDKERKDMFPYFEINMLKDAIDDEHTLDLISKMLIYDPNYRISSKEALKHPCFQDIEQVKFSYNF
# [7] = target: Protein kinase 7 (PK7), Plasmodium falciparum 3D7 (PF3D7_0213400) (UniProt Q7YTF7); assay: inhibition of Plasmodium PK7 catalytic activity – biochemical, TCAMS antimalarial set, Kinase-Glo luminescence (AID 1159587); details: recombinant PfPK7, Kinase-Glo ATP depletion luminescence
# Sequence of Protein kinase 7 (PK7), Plasmodium falciparum 3D7 (PF3D7_0213400) (Q7YTF7 1-343): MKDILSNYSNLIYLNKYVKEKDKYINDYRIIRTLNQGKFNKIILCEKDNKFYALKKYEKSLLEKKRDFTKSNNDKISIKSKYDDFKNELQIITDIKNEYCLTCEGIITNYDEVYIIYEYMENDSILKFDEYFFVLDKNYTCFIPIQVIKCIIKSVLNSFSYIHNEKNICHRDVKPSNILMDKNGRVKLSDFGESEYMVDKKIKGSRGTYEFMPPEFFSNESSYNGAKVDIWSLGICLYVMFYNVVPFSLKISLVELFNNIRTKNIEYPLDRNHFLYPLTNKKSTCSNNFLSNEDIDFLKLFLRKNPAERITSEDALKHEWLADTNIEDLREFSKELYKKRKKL
# [8] = target: Calcium-dependent protein kinase 4 (Plasmodium falciparum (isolate 3D7)) (UniProt Q8IBS5); assay: PfCDPK4 kinase inhibitors, biochemical, TCAMS library (AID 1159588; cut-off not given, nearly all actives have IC50 up to about 0.91 µM); details: recombinant PfCDPK4, Kinase-Glo ATP depletion luminescence
# Sequence of Calcium-dependent protein kinase 4 (Plasmodium falciparum (isolate 3D7)) (Q8IBS5 whole entry, looked up): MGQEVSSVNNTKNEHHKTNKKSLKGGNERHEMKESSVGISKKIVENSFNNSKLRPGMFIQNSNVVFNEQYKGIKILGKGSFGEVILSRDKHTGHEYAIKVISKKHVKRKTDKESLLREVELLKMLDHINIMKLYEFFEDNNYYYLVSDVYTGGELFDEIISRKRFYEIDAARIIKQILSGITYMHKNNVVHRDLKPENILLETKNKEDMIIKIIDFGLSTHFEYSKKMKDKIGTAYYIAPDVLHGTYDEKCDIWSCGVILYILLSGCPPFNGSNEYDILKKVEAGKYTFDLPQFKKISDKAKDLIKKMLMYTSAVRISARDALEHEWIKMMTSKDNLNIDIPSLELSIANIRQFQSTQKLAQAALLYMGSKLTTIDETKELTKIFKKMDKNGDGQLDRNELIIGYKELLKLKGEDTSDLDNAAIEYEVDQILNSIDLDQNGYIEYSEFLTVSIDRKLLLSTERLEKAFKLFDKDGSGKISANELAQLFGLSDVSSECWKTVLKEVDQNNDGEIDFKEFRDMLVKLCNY
Structure (SMILES),growth inhibition [1],inhibition [2],inhibition [3] [%],growth inhibition [4],outcome [5],outcome [6],outcome [7],outcome [8]
Cc1cc(NCc2ccc(F)cc2)nc2cc(O)ccc12,85% (active),14%,-7,98% (active),inactive,inactive,inactive,inactive
COc1ccc(CNCCCCCCNCc2ccc(OC)c3ccccc23)c2ccccc12,49%,100% (active),-5,102% (active),inactive,inactive,inactive,inactive
CCNc1cc(C(=O)N[C@@H](Cc2ccccc2)[C@H](O)CNCc2cccc(-n3ccnc3)c2)cc(N2CCCC2=O)c1,96% (active),1%,1,99% (active),inactive,inactive,inactive,inactive
COc1ccc(CNCc2ccc(F)cc2)cc1-c1ccc(S(=O)(=O)NCCN2CCCC2)cc1,25%,38%,0,91% (active),inactive,inactive,inactive,inactive
CC(C)c1ccc(NC(=O)Nc2ccc(Cn3ncc(N4CCCNCC4)c(Cl)c3=O)cc2)cc1,27%,11%,2,85% (active),inactive,inactive,inactive,inactive
CCc1cc2c(cc1OCCN(C)C)N(C(=O)Nc1ccc(-c3ccncc3)c(Cl)c1)CC2,7%,18%,-1,95% (active),inactive,inactive,inactive,inactive
CCCCCN1CCCC(CNS(=O)(=O)c2cccc(C(=O)Nc3ccc(C(F)(F)F)cc3)c2)C1 (stereo not given),2%,27%,4,96% (active),inactive,inactive,inactive,inactive
O=C(NCc1ccc(F)cc1)Nc1cccc(-c2ccc(-c3nc4ccccc4[nH]3)cc2)c1,49%,45%,2,101% (active),inactive,inactive,inactive,inactive
COc1ccc(NC(=O)[C@H](CC(C)C)Nc2cc(C)nc(NCCc3ccc(F)cc3)n2)cc1,79% (active),1%,-3,100% (active),inactive,inactive,inactive,inactive
NC1=NC(c2ccccc2)(c2ccccc2)C(=O)N1CCOc1ccccc1,57% (active),42%,0,90% (active),inactive,inactive,inactive,inactive
Nc1c2ccccc2nc2cc([N+](=O)[O-])ccc12,26%,92% (active),-1,98% (active),inactive,inactive,inactive,inactive
CN(C)Cc1cc(Nc2ccnc3cc(Cl)ccc23)ccc1O,100% (active),36%,-3,100% (active),inactive,inactive,inactive,inactive
CC(O)C1CCCCN1C(=O)c1cccc(-c2ccc(-c3nc4ccc(C(F)(F)F)cc4[nH]3)cc2)c1 (stereo not given),100% (active),33%,0,101% (active),inactive,inactive,inactive,inactive
O=C(/C=C/c1ccc(Cl)c(Cl)c1)NCCCCCN1CCCN(C(=O)Nc2cc(Cl)nc(Cl)c2)CC1,3%,8%,-1,103% (active),inactive,inactive,inactive,inactive
Nc1cccc(CNCc2ccc(-c3cccc(-c4nc5ccc(F)cc5[nH]4)c3)cc2)c1,94% (active),36%,-3,101% (active),inactive,inactive,inactive,inactive
O=C(Nc1ccc2c(c1)OCCO2)c1cc(-c2cccnc2)nc2ccc(Cl)cc12,27%,2%,-1,95% (active),inactive,inactive,inactive,inactive
CS(=O)(=O)NCCCNCc1ccc(-c2cccc(-c3nc4ccc(C(F)(F)F)cc4[nH]3)c2)cc1,83% (active),17%,1,100% (active),inactive,inactive,inactive,inactive
Cc1cc(C(F)(F)F)cc(-n2ncc(-c3ccc(C(=O)NCCNCc4ccccc4)cc3)c2N)n1,9%,98% (active),-1,91% (active),inactive,inactive,inactive,inactive
COc1cccc(Nc2c(C(N)=O)cnc3ccc(-c4ccc(S(C)=O)cc4)cc23)c1 (stereo not given),100% (active),-3%,9,96% (active),inactive,inactive,inactive,inactive
O=C(/C=C/c1c(Cl)cccc1Cl)NC1CCC(CN2CCC(c3c[nH]c4ccncc34)CC2)CC1 (stereo not given),100% (active),78% (active),2,99% (active),inactive,inactive,inactive,inactive

Structure (SMILES),growth inhibition [1],inhibition [2],inhibition [3] [%],growth inhibition [4],outcome [5],outcome [6],outcome [7],outcome [8]
CC1(C)N=C(NC(=O)c2ccc([N+](=O)[O-])cc2)N=C(N)N1OCc1ccc2ccccc2c1,78% (active),64% (active),-8,95% (active),inactive,inactive,inactive,inactive
O=C(/C=C/c1ccc(C(F)(F)F)cc1)NCCCCCN1CCC(c2c[nH]c3ccccc23)CC1,22%,96% (active),1,101% (active),inactive,inactive,inactive,inactive
Cc1nc(-c2nc(NCCc3ccncc3)ncc2-c2ccsc2)sc1C,87% (active),10%,-1,92% (active),inactive,inactive,inactive,inactive
CCOc1ccc2c(c1)OC(c1ccccc1)(C(F)(F)F)NC2=O (stereo not given),98% (active),-7%,-2,100% (active),inactive,inactive,inactive,inactive
Cc1cccc2[nH]c(-c3ccc(-c4ccc(CN5CCC(CO)CC5)cc4)s3)nc12,82% (active),15%,-10,101% (active),inactive,inactive,inactive,inactive
Nc1ccc2[nH]cc(C3CCN(CCC4CCN(C(=O)/C=C/c5ccc(Cl)c(Cl)c5)CC4)CC3)c2n1,78% (active),27%,0,100% (active),inactive,inactive,inactive,inactive
CCC(CC)C(CC(=O)NC(C)(C)CCc1ccccc1OC)Nc1ccc(C#N)c2ccccc12 (stereo not given),91% (active),9%,-1,93% (active),inactive,inactive,inactive,inactive
COc1cc(N)c(Cl)cc1C(=O)NCC1CCN(c2nc(C)cc(C)n2)CC1,95% (active),-6%,4,96% (active),inactive,inactive,inactive,inactive
COc1ccc(-c2ccc(NC(=O)c3ccc(C#N)cc3)cc2)cc1CN(C)CCO,44%,41%,9,99% (active),inactive,inactive,inactive,inactive
O=C(/C=C/c1ccc(Cl)c(Cl)c1)NCCCCCN1CCC(CCNC(=O)Cc2ccc(Cl)cc2)CC1,0%,45%,-8,83% (active),inactive,inactive,inactive,inactive
COc1ccc(NC(=O)c2cn(-c3ccc(C(C)(C)C)cc3)nc2C)cc1N1CCN(C)CC1,71% (active),33%,0,96% (active),inactive,inactive,inactive,inactive
CN(C)CCCN1CCN(Cc2ccc(-c3ccc(-c4nc5ccccc5[nH]4)s3)cc2)CC1,100% (active),19%,4,102% (active),inactive,inactive,inactive,inactive
CN1CCN(c2ccnc3ccc(NC(=O)c4ccc(Cl)c(Cl)c4)cc23)CC1,64% (active),4%,2,100% (active),inactive,inactive,inactive,inactive
O=C(NCCSCc1c(F)cccc1Cl)c1cnc2c(c1)nc(-c1cnc(-c3ccccc3)[nH]1)n2CCc1cnc[nH]1,45%,10%,0,93% (active),inactive,inactive,inactive,inactive
CN1CCN(Cc2ccc(-c3ccc4c(Nc5ccc(Oc6ccccn6)cc5)ccnc4c3)o2)CC1,99% (active),13%,-3,101% (active),inactive,inactive,inactive,inactive
O=C(Nc1ccc(-c2ccccc2)c(OCCN2CCNCC2)c1)c1ccc(-c2ccc(Cl)cc2)cc1,31%,92% (active),-8,96% (active),inactive,inactive,inactive,inactive
c1ccc2c(Nc3ccc(OCCOCCOc4ccc(Nc5c6ccccc6nc6ccccc56)cc4)cc3)c3ccccc3nc2c1,97% (active),38%,7,101% (active),inactive,inactive,inactive,inactive
O=C(Nc1cccc(C(F)(F)F)c1)c1cccc(S(=O)(=O)NCC2CCCN(Cc3ccccc3)C2)c1 (stereo not given),3%,17%,2,94% (active),inactive,inactive,inactive,inactive
CCN(CC)c1ccc(NC(=S)NC2CCN(CCCCCNC(=O)/C=C/c3ccc(Cl)c(Cl)c3)CC2)cc1,58% (active),16%,3,100% (active),inactive,inactive,inactive,inactive
Cc1cc(NC(=O)c2sc3ccccc3c2O)no1,25%,6%,1,96% (active),inactive,inactive,inactive,inactive
